Measured values taken from PubChem BioAssay (EPA / NIEHS).
Results filed as inconclusive are left out. Activity calls are given as the source filed them. The calls were made as follows: active = hit-call score of the fitted dose curve at least 0.9, where 1 is the maximum; inconclusive = response in the unintended direction; inactive = score below 0.9.

Target: Estrogen receptor (Homo sapiens) (UniProt P03372)
Assay: OT_ER_ERaERa_1440: Odyssey Thera (OT) 24-hour HEK293T Protein-Complementation Assay for Estrogen Receptor-alpha/-alpha Homodimer (AID 2283349);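 also: hits raise fluorescence above DMSO for agonists and antagonists alike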
Outline: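 HEK293T, stable ERα LBD (aa 310-547) homodimer PCA; 24 h compound exposure; mean fluorescence intensity (nuclear for agonists, nuclear plus cytoplasmic for antagonists) vs vehicle; positive fitting direction, DMSO baseline.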

Sequence of Estrogen receptor (Homo sapiens) (P03372 whole entry, looked up, the tested form may be a part): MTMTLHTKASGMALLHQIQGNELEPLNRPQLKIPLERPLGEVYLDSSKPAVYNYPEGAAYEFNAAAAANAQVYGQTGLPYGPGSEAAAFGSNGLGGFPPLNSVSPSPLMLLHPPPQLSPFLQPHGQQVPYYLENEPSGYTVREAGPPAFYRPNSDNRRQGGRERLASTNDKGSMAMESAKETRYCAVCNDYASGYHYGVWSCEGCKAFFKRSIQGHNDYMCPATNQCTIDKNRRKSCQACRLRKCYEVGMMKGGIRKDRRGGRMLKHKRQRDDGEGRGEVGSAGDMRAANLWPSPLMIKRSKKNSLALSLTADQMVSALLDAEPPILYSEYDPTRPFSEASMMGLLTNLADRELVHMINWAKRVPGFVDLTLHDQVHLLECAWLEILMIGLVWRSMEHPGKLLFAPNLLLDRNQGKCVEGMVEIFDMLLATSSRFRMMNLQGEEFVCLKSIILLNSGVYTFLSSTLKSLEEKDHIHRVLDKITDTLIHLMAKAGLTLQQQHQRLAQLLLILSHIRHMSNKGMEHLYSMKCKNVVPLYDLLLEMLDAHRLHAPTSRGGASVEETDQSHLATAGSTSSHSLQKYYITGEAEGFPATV

SMILES	outcome	AC50
Cc1ccc([N+](=O)[O-])c(C)c1	inactive	
CCOC(=O)C1CC(=O)C(=C(O)C2CC2)C(=O)C1 (stereo not drawn)	inactive	
CCCCCCCCCCCCC[N+](C)(C)Cc1ccccc1	inactive	
CC(C)(C)c1cc(Cc2cc(C(C)(C)C)c(O)c(C(C)(C)C)c2)cc(C(C)(C)C)c1O	inactive	
OCC1CCCO1 (stereo not drawn)	inactive	
CC(C)Nc1ccc(NC(C)C)c2c1C(=O)c1ccccc1C2=O	inactive	
COCCOCCC[Si](C)(O[Si](C)(C)C)O[Si](C)(C)C		76.1 µM (active)
CCCCCCCC/C=C\CCCCCCCC(=O)N(C)CC(=O)O	inactive	
CC(C)(C)c1cc(CCC(=O)OCC(COC(=O)CCc2cc(C(C)(C)C)c(O)c(C(C)(C)C)c2)(COC(=O)CCc2cc(C(C)(C)C)c(O)c(C(C)(C)C)c2)COC(=O)CCc2cc(C(C)(C)C)c(O)c(C(C)(C)C)c2)cc(C(C)(C)C)c1O	inactive	
N#Cc1ccccc1O	inactive	
CCCCC(CC)COC(=O)c1ccc(N(C)C)cc1 (stereo not drawn)	inactive	
CCOC(OCC)OCC	inactive	
O=C1C=CC(=O)N1c1ccccc1	inactive	

Target: Estrogen receptor (Homo sapiens) (UniProt P03372)
Assay: OT_ER_ERaERa_0480: Odyssey Thera (OT) 8-hour HEK293T Protein-Complementation Assay for Estrogen Receptor-alpha/-alpha Homodimer (AID 2283351);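 also: rise in fluorescence from reassembled reporter fragments on ERα LBD homodimer in nucleus or whole cell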
Outline: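 Read-out: fluorescence intensity rise relative to DMSO, nuclear for agonists, nuclear plus cytoplasmic for antagonists. Construct is the ERα LBD (aa 310-547) homodimer fragment-complementation pair, stably expressed in HEK293T; exposure 8 h.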

SMILES	outcome
Cc1ccc([N+](=O)[O-])c(C)c1	inactive
CCOC(=O)C1CC(=O)C(=C(O)C2CC2)C(=O)C1 (stereo not drawn)	inactive
CCCCCCCCCCCCC[N+](C)(C)Cc1ccccc1	inactive
CC(C)(C)c1cc(Cc2cc(C(C)(C)C)c(O)c(C(C)(C)C)c2)cc(C(C)(C)C)c1O	inactive
OCC1CCCO1 (stereo not drawn)	inactive
CC(C)Nc1ccc(NC(C)C)c2c1C(=O)c1ccccc1C2=O	inactive
COCCOCCC[Si](C)(O[Si](C)(C)C)O[Si](C)(C)C	inactive
N#Cc1ccccc1O	inactive
CCCCC(CC)COC(=O)c1ccc(N(C)C)cc1 (stereo not drawn)	inactive
CCOC(OCC)OCC	inactive
O=C1C=CC(=O)N1c1ccccc1	inactive

Target: T1, Estrogen receptor (Homo sapiens) + Estrogen receptor beta (Homo sapiens) (UniProt P03372+Q92731)
T1 sequence (P03372 whole entry, looked up): as the sequence (P03372 whole entry, looked up, the tested form may be a part) above
T1 sequence (Q92731 whole entry, looked up): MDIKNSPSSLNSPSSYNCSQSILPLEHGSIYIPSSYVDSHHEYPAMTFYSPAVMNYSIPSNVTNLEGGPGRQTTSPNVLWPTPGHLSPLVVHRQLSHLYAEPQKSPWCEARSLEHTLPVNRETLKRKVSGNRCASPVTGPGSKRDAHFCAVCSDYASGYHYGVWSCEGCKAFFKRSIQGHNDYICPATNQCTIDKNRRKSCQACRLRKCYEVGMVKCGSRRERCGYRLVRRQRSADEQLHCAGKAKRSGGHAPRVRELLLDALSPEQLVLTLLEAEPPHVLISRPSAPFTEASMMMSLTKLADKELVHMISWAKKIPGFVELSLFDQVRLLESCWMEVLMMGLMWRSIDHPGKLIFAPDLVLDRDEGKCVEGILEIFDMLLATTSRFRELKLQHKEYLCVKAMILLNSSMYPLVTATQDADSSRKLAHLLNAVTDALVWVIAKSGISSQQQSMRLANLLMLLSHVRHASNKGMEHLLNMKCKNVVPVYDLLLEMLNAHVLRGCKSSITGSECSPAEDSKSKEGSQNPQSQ
Assay: OT_ER_ERaERb_0480: Odyssey Thera (OT) 8-hour HEK293T Protein-Complementation Assay for Estrogen Receptor-alpha/-beta Heterodimer (AID 2283352)
Outline: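 Fluorescence increase from reconstituted reporter fragments, quantified by laser scanning cytometer, reflects ER-alpha/ER-beta heterodimer formation in human HEK293T cells. Exposure 8 h; positive-direction fitting against DMSO vehicle.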

SMILES	outcome	AC50
CC(C)(C)c1cc(Cc2cc(C(C)(C)C)c(O)c(C(C)(C)C)c2)cc(C(C)(C)C)c1O	inactive	
OCC1CCCO1 (stereo not drawn)	inactive	
COCCOCCC[Si](C)(O[Si](C)(C)C)O[Si](C)(C)C		50 µM (active)
CCCCCCCC/C=C\CCCCCCCC(=O)N(C)CC(=O)O	inactive	
CCCCC(CC)COC(=O)c1ccc(N(C)C)cc1 (stereo not drawn)	inactive	
CCOC(OCC)OCC	inactive	

Target: Androgen Receptor/SRC-1 Co-activator, AR (gene 367) (UniProt P10275)
Sequence (P10275 whole entry, looked up): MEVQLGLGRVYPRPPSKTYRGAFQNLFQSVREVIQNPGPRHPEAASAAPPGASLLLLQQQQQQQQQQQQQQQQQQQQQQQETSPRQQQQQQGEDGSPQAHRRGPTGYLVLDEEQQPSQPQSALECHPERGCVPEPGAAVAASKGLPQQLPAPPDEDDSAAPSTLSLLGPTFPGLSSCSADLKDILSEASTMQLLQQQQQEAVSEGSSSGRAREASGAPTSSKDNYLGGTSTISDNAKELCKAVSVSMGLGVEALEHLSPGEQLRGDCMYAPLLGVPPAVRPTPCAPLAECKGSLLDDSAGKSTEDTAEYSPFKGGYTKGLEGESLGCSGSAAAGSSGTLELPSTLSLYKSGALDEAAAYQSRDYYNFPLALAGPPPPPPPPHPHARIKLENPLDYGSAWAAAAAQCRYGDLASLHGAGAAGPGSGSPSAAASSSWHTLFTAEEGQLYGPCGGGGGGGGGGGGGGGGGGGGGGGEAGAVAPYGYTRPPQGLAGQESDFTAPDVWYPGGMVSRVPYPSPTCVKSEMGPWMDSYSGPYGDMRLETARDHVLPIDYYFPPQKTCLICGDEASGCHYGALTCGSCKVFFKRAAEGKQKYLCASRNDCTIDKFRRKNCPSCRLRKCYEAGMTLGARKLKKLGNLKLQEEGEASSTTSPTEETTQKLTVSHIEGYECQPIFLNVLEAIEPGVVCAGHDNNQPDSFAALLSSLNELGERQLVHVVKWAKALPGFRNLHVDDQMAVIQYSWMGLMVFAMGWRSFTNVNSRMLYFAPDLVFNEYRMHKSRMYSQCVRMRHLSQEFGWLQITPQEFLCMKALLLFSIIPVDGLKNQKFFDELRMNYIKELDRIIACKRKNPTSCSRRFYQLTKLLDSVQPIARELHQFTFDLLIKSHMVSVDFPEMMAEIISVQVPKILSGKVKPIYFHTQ
Assay: OT_AR_ARSRC1_0960: Odyssey Thera (OT) 16-hour HEK293T Protein-Complementation Assay for Androgen Receptor/SRC-1 Co-activator (AID 2283353);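 also: actives raise the signal above DMSO so potency reflects increased AR and SRC-1 complex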
Outline: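 Readout: 488 nm nuclear-to-cytoplasmic fluorescence ratio from imaging of at least 400 cells per image, 16 h post-dose. Reporter is Venus YFP complementation between AR and SRC-1 fusions, stably expressed in HEK293T; activity scored upward relative to DMSO.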

SMILES	AC50	outcome
CCCCCCCCCCCCC[N+](C)(C)Cc1ccccc1	14.7 µM (active)	
OCC1CCCO1 (stereo not drawn)		inactive
COCCOCCC[Si](C)(O[Si](C)(C)C)O[Si](C)(C)C	34.3 µM (active)	
O=C1C=CC(=O)N1c1ccccc1	16.4 µM (active)	

Target: Androgen Receptor/SRC-1 Co-activator, AR (gene 367) (UniProt P10275)
Assay: OT_AR_ARSRC1_0480: Odyssey Thera (OT) 8-hour HEK293T Protein-Complementation Assay for Androgen Receptor/SRC-1 Co-activator (AID 2283354);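 also: hits raise the complementation signal above DMSO so AC50 marks enhancers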
Outline: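 Reconstituted split-Venus YFP signal from AR–SRC-1 interaction, read by imaging 8 h post-dose in stable HEK293T lines. The 488 nm nucleus-to-cytoplasm ratio (≥400 cells/image) was fitted upward against DMSO.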

SMILES	AC50	outcome
CCCCCCCCCCCCC[N+](C)(C)Cc1ccccc1	14.6 µM (active)	
COCCOCCC[Si](C)(O[Si](C)(C)C)O[Si](C)(C)C		inactive
O=C1C=CC(=O)N1c1ccccc1	25.6 µM (active)	

Target: T1, Estrogen receptor (Homo sapiens) + Estrogen receptor beta (Homo sapiens)
Assay: OT_ER_ERaERb_1440: Odyssey Thera (OT) 24-hour HEK293T Protein-Complementation Assay for Estrogen Receptor-alpha/-beta Homodimer (AID 2283356);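 also: heteromer of ER alpha and ER beta binding domains; hits raise reporter fluorescence and both agonists and antagonists give an increase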
Outline: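 Fragment complementation between ER alpha (310-547) and ER beta (263-489) ligand-binding domains in HEK293T cells; signal read 24 h post-dosing by laser scanning cytometer. Gain of fluorescence relative to DMSO fitted.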

SMILES	outcome	AC50
CCOC(=O)C1CC(=O)C(=C(O)C2CC2)C(=O)C1 (stereo not drawn)	inactive	
CC(C)(C)c1cc(Cc2cc(C(C)(C)C)c(O)c(C(C)(C)C)c2)cc(C(C)(C)C)c1O	inactive	
OCC1CCCO1 (stereo not drawn)	inactive	
CC(C)Nc1ccc(NC(C)C)c2c1C(=O)c1ccccc1C2=O	inactive	
COCCOCCC[Si](C)(O[Si](C)(C)C)O[Si](C)(C)C		58.7 µM (active)
CCCCCCCC/C=C\CCCCCCCC(=O)N(C)CC(=O)O	inactive	
CC(C)(C)c1cc(CCC(=O)OCC(COC(=O)CCc2cc(C(C)(C)C)c(O)c(C(C)(C)C)c2)(COC(=O)CCc2cc(C(C)(C)C)c(O)c(C(C)(C)C)c2)COC(=O)CCc2cc(C(C)(C)C)c(O)c(C(C)(C)C)c2)cc(C(C)(C)C)c1O	inactive	
CCCCC(CC)COC(=O)c1ccc(N(C)C)cc1 (stereo not drawn)	inactive	
CCOC(OCC)OCC	inactive	
O=C1C=CC(=O)N1c1ccccc1	inactive	

Target: Estrogen receptor beta (Homo sapiens) (UniProt Q92731)
Sequence (Q92731 whole entry, looked up): as the sequence (Q92731 whole entry, looked up) above
Assay: OT_ER_ERbERb_0480: Odyssey Thera (OT) 8-hour HEK293T Protein-Complementation Assay for Estrogen Receptor-beta/-beta Homodimer (AID 2283357);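 also: active means signal gain over DMSO baseline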
Outline: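 ER-beta LBD homodimer PCA stably expressed in HEK293T; 8 h compound exposure, then formaldehyde fixation and Draq5 staining. Gain in nuclear/cytoplasmic fluorescence intensity versus DMSO vehicle, read on laser scanning cytometer.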

SMILES	outcome	AC50
CCCCCCCCCCCCC[N+](C)(C)Cc1ccccc1	inactive	
CC(C)(C)c1cc(Cc2cc(C(C)(C)C)c(O)c(C(C)(C)C)c2)cc(C(C)(C)C)c1O	inactive	
OCC1CCCO1 (stereo not drawn)	inactive	
CC(C)Nc1ccc(NC(C)C)c2c1C(=O)c1ccccc1C2=O	inactive	
COCCOCCC[Si](C)(O[Si](C)(C)C)O[Si](C)(C)C		51.5 µM (active)
CCCCCCCC/C=C\CCCCCCCC(=O)N(C)CC(=O)O	inactive	
CC(C)(C)c1cc(CCC(=O)OCC(COC(=O)CCc2cc(C(C)(C)C)c(O)c(C(C)(C)C)c2)(COC(=O)CCc2cc(C(C)(C)C)c(O)c(C(C)(C)C)c2)COC(=O)CCc2cc(C(C)(C)C)c(O)c(C(C)(C)C)c2)cc(C(C)(C)C)c1O	inactive	
CCCCC(CC)COC(=O)c1ccc(N(C)C)cc1 (stereo not drawn)	inactive	
CCOC(OCC)OCC	inactive	

Target: PGR (gene 5241) (UniProt P06401)
Sequence (P06401 whole entry, looked up): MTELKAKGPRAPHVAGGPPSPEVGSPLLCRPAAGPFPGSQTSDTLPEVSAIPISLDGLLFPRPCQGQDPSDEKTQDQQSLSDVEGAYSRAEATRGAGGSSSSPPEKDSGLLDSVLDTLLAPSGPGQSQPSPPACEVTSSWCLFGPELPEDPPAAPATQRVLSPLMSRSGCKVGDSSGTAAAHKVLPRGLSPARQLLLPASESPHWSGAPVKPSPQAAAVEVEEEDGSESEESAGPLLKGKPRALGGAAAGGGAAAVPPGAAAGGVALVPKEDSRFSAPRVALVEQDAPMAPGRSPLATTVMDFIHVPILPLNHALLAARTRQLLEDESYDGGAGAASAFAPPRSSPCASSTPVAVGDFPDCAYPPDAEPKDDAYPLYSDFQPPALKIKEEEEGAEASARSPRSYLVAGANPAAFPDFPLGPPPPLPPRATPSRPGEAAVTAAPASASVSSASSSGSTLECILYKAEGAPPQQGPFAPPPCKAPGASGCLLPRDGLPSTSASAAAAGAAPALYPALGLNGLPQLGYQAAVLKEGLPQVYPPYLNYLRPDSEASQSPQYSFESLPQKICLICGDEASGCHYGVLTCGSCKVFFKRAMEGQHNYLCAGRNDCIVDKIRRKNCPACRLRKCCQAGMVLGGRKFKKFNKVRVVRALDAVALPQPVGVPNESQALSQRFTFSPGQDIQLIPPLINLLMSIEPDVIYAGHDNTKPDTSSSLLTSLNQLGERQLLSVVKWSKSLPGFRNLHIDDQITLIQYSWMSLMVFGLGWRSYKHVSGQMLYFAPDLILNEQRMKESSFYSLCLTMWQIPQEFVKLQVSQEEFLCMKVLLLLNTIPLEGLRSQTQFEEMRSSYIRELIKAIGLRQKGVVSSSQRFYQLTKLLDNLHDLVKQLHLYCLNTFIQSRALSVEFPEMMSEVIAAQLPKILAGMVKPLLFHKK
Assay: NVS_NR_hPR: NovaScreen (NVS) Nuclear Receptor Binding Assay for human Progestron Receptor (PR) (AID 2283360);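 also: active means loss of bound radioligand signal versus DMSO baseline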
Outline: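 T47D lysate; tritiated or iodinated radioligand; scintillation count at 18 h. DMSO = negative control/baseline. Primary: 25 uM, duplicate. Secondary: concentration series for actives.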

SMILES	outcome	AC50
Oc1ccc(C2(c3ccc(O)c(C4CCCCC4)c3)CCCCC2)cc1C1CCCCC1	inactive	
c1ccc(C[P+](c2ccccc2)(c2ccccc2)c2ccccc2)cc1	inactive	
CSc1ccc(O)cc1C	inactive	
O=C=Nc1cccc2c(N=C=O)cccc12	inactive	
CCN(CC)c1ccc(N=Nc2ccccc2)cc1	inactive	
CCN(CC)c1ccc(C=O)cc1		41.5 µM (active)
Cc1cnccn1	inactive	
